{"source": "PubChem BioAssay AID2358", "about": "(The Scripps Research Institute Molecular Screening Center, 2010)", "note": "Among all 1,900 compounds or so, about 1,000 (53%) were called active.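 How the source made its calls: active means mean PP1 inhibition above a set limit taken from the earlier primary screen (cut at about 15% in these data); inactive means the rest.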 So high a share suggests a set chosen from earlier hits. These entries were drawn from the full list."}
{"target": "Serine/threonine-protein phosphatase PP1-alpha catalytic subunit (Homo sapiens) (UniProt P62136)", "sequence (P62136 whole entry, looked up)": "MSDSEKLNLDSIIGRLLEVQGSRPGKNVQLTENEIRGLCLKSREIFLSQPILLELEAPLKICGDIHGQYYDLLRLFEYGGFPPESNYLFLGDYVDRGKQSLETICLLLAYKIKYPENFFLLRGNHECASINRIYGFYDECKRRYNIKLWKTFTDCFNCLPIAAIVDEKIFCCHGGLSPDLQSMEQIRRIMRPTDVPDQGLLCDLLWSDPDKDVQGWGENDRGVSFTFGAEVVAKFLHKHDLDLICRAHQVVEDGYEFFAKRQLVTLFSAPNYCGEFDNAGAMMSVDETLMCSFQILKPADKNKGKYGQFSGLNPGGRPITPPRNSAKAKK", "assay": "inhibition of human PP1-alpha enzyme activity – biochemical, fluorescence, OMFP substrate, triplicate, confirmation (AID 2358)", "details": "purified PP1alpha, at 6.7 µM, active compounds read high"}
{"smiles": "Oc1c(C(c2ccccn2)N2CCOCC2)ccc2cccnc12", "note": "(stereo not given)", "inhibition": "69.3% (active)"}
{"smiles": "COCCN(CCOC)S(=O)(=O)c1ccc(C(=O)Nc2nc3c(s2)CCc2ccccc2-3)cc1", "inhibition": "34.5% (active)"}
{"smiles": "Cc1cc(N/N=C\\c2ccc(Br)cc2)nc(-n2nc(C)cc2C)n1", "inhibition": "21.7% (active)"}
{"smiles": "Cc1ccc(-c2nn(-c3ccccc3)cc2/C=C2\\SC(=S)N(CCCCCC(=O)O)C2=O)o1", "inhibition": "19.6% (active)"}
{"smiles": "CN1CCN(CCCNC(=O)c2ccc(/C=C3\\Oc4ccccc4N(Cc4ccc(Cl)cc4)C3=O)cc2)CC1", "inhibition": "6.35% (inactive)"}
{"smiles": "Cc1ccc2cc(CCNC(=O)c3c(-c4ccccc4Cl)noc3C)c(=O)[nH]c2c1", "inhibition": "-1.41% (inactive)"}
{"smiles": "Cc1nc2c(C(=O)NCc3ccc4c(c3)OCO4)c[nH]n2c(=O)c1Cc1ccccc1F", "inhibition": "32.2% (active)"}
{"smiles": "COc1ccc(NC(=O)C2C3CCC(O3)C2C(=O)O)cc1OC", "note": "(stereo not given)", "inhibition": "18.6% (active)"}
{"smiles": "Cc1ccc(-c2cc(C(=O)N/N=C/C=C/c3ccco3)c3ccccc3n2)cc1C", "inhibition": "9.2% (inactive)"}
{"smiles": "CN(C(=O)CN(CCO)CC(=O)N(C)C(C)(C)Cc1ccccc1)C(C)(C)Cc1ccccc1", "inhibition": "-9.33% (inactive)"}
{"smiles": "Cc1ccc(NS(=O)(=O)c2ccc(N/N=C/c3ccccc3OCC(=O)O)c([N+](=O)[O-])c2)c(C)c1", "inhibition": "16% (active)"}
{"smiles": "COc1ccc(-c2nn(-c3ccccc3)cc2/C=C2/SC(=S)N(CCCC(=O)O)C2=O)c(C)c1", "inhibition": "29.4% (active)"}
{"smiles": "N=c1n(Cc2ccc(Cl)cc2)c2ccccc2n1CC(O)c1ccco1", "note": "(stereo not given)", "inhibition": "-2.68% (inactive)"}
{"smiles": "Cc1ccc(Nc2nc(CSc3nnnn3-c3ccccc3)cc(=O)[nH]2)cc1", "inhibition": "26% (active)"}
{"smiles": "CC(C)OC(=O)c1cc(NC(=O)C2C3CCC(O3)C2C(=O)O)cc(C(=O)OC(C)C)c1", "note": "(stereo not given)", "inhibition": "5% (inactive)"}
{"smiles": "COc1cc(C2C(C(=O)c3ccc(C)o3)=C(O)C(=O)N2CCc2ccccc2)ccc1O", "note": "(stereo not given)", "inhibition": "27.1% (active)"}
{"smiles": "Oc1c(Cl)cc(Cl)c(Cl)c1Cc1c(O)c(Cl)cc(Cl)c1Cl", "inhibition": "22.2% (active)"}
{"smiles": "CSc1ccc(/C=N\\NC(=O)COc2ccc(Cl)cc2Br)cc1", "inhibition": "-1.13% (inactive)"}
{"smiles": "CCCCCCCCCCOC(=O)Cn1c(COc2ccc(C)cc2)[n+](C)c2ccccc21", "inhibition": "12.8% (inactive)"}
{"smiles": "O=C1c2cccc(OCC(=O)N3N=C(c4cccs4)CC3c3ccc(F)cc3)c2CCN1Cc1ccccc1", "note": "(stereo not given)", "inhibition": "13.1% (inactive)"}
{"smiles": "Cc1cccc(OCC(O)Cn2c(=N)n(CCN3CCOCC3)c3ccccc32)c1", "note": "(stereo not given)", "inhibition": "-3.3% (inactive)"}
{"smiles": "O=[N+]([O-])c1ccccc1/C=N/n1c(COc2ccccc2)n[nH]c1=S", "inhibition": "-1.61% (inactive)"}
{"smiles": "C=C1c2c(Cl)ccc(O)c2C(O)=C2C(=O)[C@]3(O)C(O)=C(C(N)=O)C(=O)[C@@H](N(C)C)[C@@H]3[C@@H](O)C12", "note": "(stereo not given in full)", "inhibition": "7.26% (inactive)"}
{"smiles": "Cc1ccccc1S(=O)(=O)N1[C@@H](c2cccc(Cl)c2)C(C(=O)O)=CC[C@H]1c1ccc(Cl)cc1", "inhibition": "15.6% (active)"}
{"smiles": "COc1ccccc1NC(=O)CSc1nc2sc3c(c2c(=O)n1-c1ccccc1)CCN(C)C3", "inhibition": "10.6% (inactive)"}
{"smiles": "C/C(=N\\c1nc2ccccc2n1C)c1cc(Cl)ccc1O", "inhibition": "-7.49% (inactive)"}
{"smiles": "O=C(COC(=O)c1ccc(Oc2ccccc2)cc1)Nc1nnc(-c2ccccc2)o1", "inhibition": "16.8% (active)"}
{"smiles": "O=C1C2N=NN(CC(=O)N3N=C(c4cccc5ccccc45)CC3c3ccccc3)C2C(=O)N1c1ccccc1", "note": "(stereo not given)", "inhibition": "24.2% (active)"}
{"smiles": "COc1ccccc1/C=N\\Nc1cc(C)nc(-n2nc(C)cc2C)n1", "inhibition": "44.3% (active)"}
{"smiles": "Cc1nc(/N=C(\\N)NC(=O)NC2CCCCC2)nc2ccccc12", "inhibition": "26.9% (active)"}
{"smiles": "Cc1cc(Nc2ccccc2)n(C(=O)c2ccc(N)cc2)n1", "inhibition": "2.75% (inactive)"}
{"smiles": "COCCCNC(=O)C1CC(=O)N(c2ccc(C)cc2)C1", "note": "(stereo not given)", "inhibition": "-1.39% (inactive)"}
{"smiles": "O=C(N=C1SC2CS(=O)(=O)CC2N1c1cc(Cl)ccc1Cl)C1CC1", "note": "(stereo not given)", "inhibition": "-1.43% (inactive)"}
{"smiles": "C=CCn1c(=S)[nH]c2scc(-c3ccco3)c2c1=O", "inhibition": "7.08% (inactive)"}
{"smiles": "N#Cc1c(-c2ccccc2)nc(SCc2cccc(C(F)(F)F)c2)[nH]c1=O", "inhibition": "14.1% (inactive)"}
{"smiles": "CCCOc1ccc(C2C(C(=O)c3ccc(C)o3)=C(O)C(=O)N2CCCn2ccnc2)cc1", "note": "(stereo not given)", "inhibition": "37.2% (active)"}
{"smiles": "Cc1ccc(Cn2nnc3c(=O)[nH]c(C4CCN(S(=O)(=O)/C=C/c5ccccc5)CC4)nc32)cc1", "inhibition": "20.5% (active)"}
{"smiles": "C#CCOCCOCCOCCNc1nc(N2CCN(C(=O)CCCCCCCCCCNC(=O)[C@H](CCCCN)n3cc(C)nn3)CC2)nc(N2CCN(C(=O)CCCCCCCCCCNC(=O)[C@H](CO)n3cc(CCCSC)nn3)CC2)n1", "inhibition": "41.8% (active)"}
{"smiles": "O=C(Nc1cccc(-c2nc3ccccc3[nH]2)c1)c1ccc(C(=O)Nc2cccc(-c3nc4ccccc4[nH]3)c2)cc1", "inhibition": "2.51% (inactive)"}
{"smiles": "CCCCn1c(SCc2ncc(-c3ccccc3)o2)nc2cc(S(N)(=O)=O)ccc21", "inhibition": "11% (inactive)"}
{"smiles": "C=CCn1c(=NC(=O)c2ccc(S(=O)(=O)N3CCCC3)cc2)sc2cc(NC(C)=O)ccc21", "inhibition": "23.1% (active)"}
{"smiles": "COc1ccc(C2C(C(C)=O)=C(O)C(=O)N2CCc2c[nH]c3ccccc23)cc1", "note": "(stereo not given)", "inhibition": "11.8% (inactive)"}
{"smiles": "CCCCCCCCCCOC(=O)Cn1c(COc2cccc(OC)c2)[n+](C)c2ccccc21", "inhibition": "8.62% (inactive)"}
{"smiles": "Nc1ccc2nc3c(=O)[nH]c(=S)[nH]c3nc2c1", "inhibition": "34% (active)"}
{"smiles": "Oc1ccc(C2Nc3cccc4cccc(c34)N2)cc1", "inhibition": "0.4% (inactive)"}
{"smiles": "COc1cccc(/C=N/NC(=O)c2[nH]nc3c2CCc2ccccc2-3)c1O", "inhibition": "36% (active)"}
{"smiles": "CN(C(=O)COC(=O)c1cc(-c2ccco2)nc2ccccc12)C1CCS(=O)(=O)C1", "note": "(stereo not given)", "inhibition": "20.3% (active)"}
{"smiles": "c1ccc(-c2nccc(-c3ccc(-n4cnc5ccccc54)cc3)n2)nc1", "inhibition": "65.5% (active)"}
{"smiles": "Cc1cc(-c2csc(N)n2)c(C)n1-c1ccccc1", "inhibition": "10.2% (inactive)"}
{"smiles": "O=[N+]([O-])/C=C/c1ccc2c(ccn2Cc2ccccc2)c1", "inhibition": "13.8% (inactive)"}
{"smiles": "O=C(Nc1nc(-c2ccco2)c(-c2ccco2)s1)c1ccco1", "inhibition": "2.84% (inactive)"}
{"smiles": "NC(N)=N/N=C/c1ccc(OCc2ccc(Cl)cc2Cl)cc1", "inhibition": "17.3% (active)"}
{"smiles": "Cc1ccc(OCC(=O)Nc2ccc(-c3nnc(-c4ccco4)o3)cc2)cc1", "inhibition": "25.6% (active)"}
{"smiles": "CCNS(=O)(=O)c1ccc(NC(=O)Nc2cccc(C(F)(F)F)c2)cc1", "inhibition": "4.33% (inactive)"}
{"smiles": "O=C(N/N=C/c1cc([N+](=O)[O-])ccc1O)/C(=C\\c1cccs1)NC(=O)c1ccccc1", "inhibition": "30.9% (active)"}
{"smiles": "O=C1C(=O)N(CC2COc3ccccc3O2)c2ccccc21", "note": "(stereo not given)", "inhibition": "1.9% (inactive)"}
{"smiles": "OCCNc1nc(Nc2ccc(Cl)c(Cl)c2)nc2ccccc12", "inhibition": "-0.84% (inactive)"}
{"smiles": "CC1CCCCN1S(=O)(=O)c1ccc(C(=O)Nc2nnc(-c3cccs3)o2)cc1", "note": "(stereo not given)", "inhibition": "23.2% (active)"}
{"smiles": "C#CCOCCOCCOCCNc1nc(N2CCN(C(=O)CCCCCCCCCCNC(=O)[C@H]([C@@H](C)CC)n3cc(CCCCN=C(N)N)nn3)CC2)nc(N2CCN(C(=O)CCCCCCCCCCNC(=O)[C@H](CO)n3cc(CCCSC)nn3)CC2)n1", "inhibition": "42.5% (active)"}
{"smiles": "Cc1ccc(S(=O)(=O)N2[C@@H](c3cccc(Cl)c3)C(C(=O)O)=CC[C@H]2c2ccc(Cl)c(Cl)c2)cc1", "inhibition": "18.2% (active)"}
{"smiles": "Cc1ccc(-n2nc3ccc(NC(=O)/C=C/c4ccco4)cc3n2)cc1C", "inhibition": "14.7% (inactive)"}
{"smiles": "O=C(Nc1nnc(-c2ccccc2)o1)c1cc(-c2cccs2)nc2ccccc12", "inhibition": "28.1% (active)"}
{"smiles": "COc1ccc(-c2nn(-c3ccccc3)cc2/C=C\\C(=O)Nc2ccc(C(=O)O)cc2)cc1", "inhibition": "11% (inactive)"}
{"smiles": "O=C(CSc1nnc(C2CC2)n1Cc1ccccc1)Nc1cccnc1Cl", "inhibition": "-0.54% (inactive)"}
{"smiles": "Clc1ccc(-n2nnnc2-c2cnc(-c3ccccn3)nc2-c2cccs2)cc1", "inhibition": "64.5% (active)"}
{"smiles": "CC(C)(C)Nc1nc(-c2ccccn2)nc2ccccc12", "inhibition": "7.11% (inactive)"}
{"smiles": "Cc1ccc(C)c(Cn2nnc3c(=O)[nH]c(C(=O)Nc4ccc(F)cc4)nc32)c1", "inhibition": "20.8% (active)"}
{"smiles": "CCOc1ccc(/C=C/C(=O)OCC(=O)c2ccccc2OC)cc1OC", "inhibition": "0.75% (inactive)"}
{"smiles": "C#CCOCCOCCOCCNc1nc(N2CCN(C(=O)CCCCCCCCCCNC(=O)Cn3cc(CCCCCN)nn3)CC2)nc(N2CCN(C(=O)CCCCCCCCCCNC(=O)[C@H](CO)n3cc(CCCSC)nn3)CC2)n1", "inhibition": "50.9% (active)"}
{"smiles": "O=C(Nc1ccc(S(=O)(=O)Nc2nccs2)cc1)c1cc(-c2ccncc2)nc2ccccc12", "inhibition": "12.1% (inactive)"}
{"smiles": "Cc1ccc(CSCC2Nc3ccc(C(=O)N4CCN(c5ccc(F)cc5)CC4)cc3NC2=O)cc1", "note": "(stereo not given)", "inhibition": "22.6% (active)"}
{"smiles": "Oc1c(CN2CCN(c3ccc(F)cc3)CC2)cc(Cl)c2cccnc12", "inhibition": "39.1% (active)"}
{"smiles": "CCCc1ccc(OCC(=O)NNC(=S)NC(=O)c2ccco2)cc1", "inhibition": "14.1% (inactive)"}
{"smiles": "Cc1cc(N2C(=O)C(O)=C(C(=O)c3ccc(C)o3)C2c2ccc(OCc3ccccc3)cc2)no1", "note": "(stereo not given)", "inhibition": "32.6% (active)"}
{"smiles": "CCOc1ccc(NC(=O)c2ccc(NC(=O)COC(=O)c3ccc(NC(=O)CC#N)cc3)cc2)cc1", "inhibition": "47.8% (active)"}
{"smiles": "O=C(/C=C/c1ccc(F)cc1)NC(=S)NNC(=O)c1cccnc1", "inhibition": "14.7% (inactive)"}
{"smiles": "COc1cnc(-c2ccccn2)nc1Oc1ccc(C(C)(C)C)cc1", "inhibition": "32.3% (active)"}
{"smiles": "Clc1ccc2c(c1)C1=C(C(c3ccncc3)O2)C(c2ccc(Br)cc2)n2ncnc2N1", "note": "(stereo not given)", "inhibition": "18.4% (active)"}
{"smiles": "C/C(CC(O)(/C=N/O)c1ccccc1)=N\\O", "note": "(stereo not given)", "inhibition": "-3.06% (inactive)"}
{"smiles": "OCCCN1c2ccccc2Nc2nnc(-c3ccccc3)cc21", "inhibition": "27.3% (active)"}
{"smiles": "CC(=O)c1ccc(N2CCN(S(=O)(=O)c3ccc4c(c3)CC(=O)N4C)CC2)cc1", "inhibition": "7.42% (inactive)"}
{"smiles": "CCn1c(SCC(=O)Nc2cc(C)ccc2C)nnc1-c1cnccn1", "inhibition": "-2.85% (inactive)"}
{"smiles": "CS(=O)(=O)c1ccc2c(c1)SC1=NC(=O)/C(=C/c3ccco3)C(=N)N12", "inhibition": "7.76% (inactive)"}
{"smiles": "CCC(=C/c1sc2ccc3ccccc3c2[n+]1C)/C=C1\\Sc2ccc3ccccc3c2N1C", "inhibition": "62.5% (active)"}
{"smiles": "Cc1ccc(-c2cc(C(=O)Nc3nn[nH]n3)c3ccccc3n2)c(C)c1", "inhibition": "0.22% (inactive)"}
{"smiles": "Cc1ccc(N2C(=O)C3N=NN(CC(=O)N4N=C(c5cccc6ccccc56)CC4c4ccccc4)C3C2=O)cc1", "note": "(stereo not given)", "inhibition": "12.9% (inactive)"}
{"smiles": "C=CCN(CC=C)S(=O)(=O)c1ccc(C(=O)Nc2nc3c(s2)CCc2ccccc2-3)cc1", "inhibition": "27.9% (active)"}
{"smiles": "Cc1ccc(NC(=O)COc2ccc(/C=C3/NC(=O)NC3=O)cc2)cc1", "inhibition": "16.6% (active)"}
{"smiles": "Cc1ccc2nc(N3C(=O)C(O)=C(C(=O)c4ccco4)C3c3cccc(O)c3)sc2c1", "note": "(stereo not given)", "inhibition": "20.8% (active)"}
{"smiles": "COC(=O)Cc1cc(=O)n(-c2nc3ccccc3s2)[nH]1", "inhibition": "0.62% (inactive)"}
